The panel holds about 79,000 compounds, 15% with a hit somewhere; the sample as a whole holds those more often. Unmarked numbers belong to inactive results. The source made the active and inactive calls. No stated cut-off is given here; in the data, active means growth inhibition above about 70%; inactive means the rest.
Assay: NCI Yeast Anticancer Drug Screen. Data for the sgs1 strain (AID 173);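 further: 0% = growth of vehicle-only control cultures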
Conditions: S. cerevisiae sgs1 mutant, stronger effect = higher value
Method: Growth inhibition of yeast strains with defined genetic alterations is measured as a screen for potential anti-cancer activity. Selected strains with alterations in DNA damage repair or cell cycle control were exposed to compounds and growth inhibition was measured relative to vehicle treated controls. The strain used in this assay is sgs1

SMILES	growth inhibition (at 1.2 µM)	growth inhibition (at 3.7 µM)	growth inhibition (at 11.0 µM)	growth inhibition (at 33.0 µM)	growth inhibition (at 100.0 µM)
O=C(c1cc(Br)ccc1O)c1cc(Br)ccc1O	32%	90% (active)	99% (active)	100% (active)	100% (active)
CCOC(=O)C1=C(C(=O)c2ccccc2)C(c2ccccc2[N+](=O)[O-])C(C(=O)c2ccccc2)=C(C(=O)OCC)N1	-2%	1%	5%	7%	17%
c1ccc(-c2nc3cccnc3s2)cc1	-2%	-3%	-2%	-3%	-9%
COc1ccc2c(c1)C(=O)c1ccccc1C2	-3%	-4%	0%	0%	1%
CC(=O)Oc1cc(-c2cc(OC(C)=O)c(OC(C)=O)c3ccccc23)c2ccccc2c1OC(C)=O	7%	10%	11%	16%	82% (active)
COc1ccc(OC)c2cc3ccccc3cc12	-12%	-12%	-5%	-1%	7%
COc1ccc2nc3cccc([N+](=O)[O-])c3c(NCCN(CCO)CCO)c2c1	80% (active)	90% (active)	93% (active)	95% (active)	96% (active)
S=C(S)NN1CCOCC1	84% (active)	47%	39%	54%	50%
